Most compounds without a hit are left out; they make up all but 14% or so of the library.
AID923: qHTS Assay for Allosteric/Competitive Inhibitors of Caspase-1: Spectroscopic Profiling in AFC Spectral Region. compound fluorescence, AFC spectral region (405/520 nm). Potency, µM (series often up to 57.5 µM), inactives show top-dose fluorescence increase, hits mostly activators. hit rate 1.1% among 75,000; also: potency is read from the fitted curve at half-maximal effect; 0% is about no effect
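Compound autofluorescence profiled at 405 nm ex/520 nm em during kinetic caspase 1 run (50 nM enzyme, 5 uM Ac-WEHD-AFC, HEPES pH 7.5, 10 mM DTT). Titration up to 57 uM; baseline from regression intercept, normalized to AFC standard curve.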
A350 fluor: compound fluoresces in the Alexa 350 spectral region; AID 590; Compound autofluorescence, 340/450 nm, Alexa 350 dye-equivalents; active compounds read high; max dye-equivalent concentration, M; hit rate 11% among 59,000; in the data active = max dye-equivalent concentration above about 10 nM; inconclusive = mostly about 1.1 nM to 9.6 nM
HADH2 inhib: HADH2 (human) dehydrogenase inhibition. Q99714. recombinant HADH2, NADH fluorescence, beta-hydroxybutyryl-CoA. Potency, µM (top dose mostly 57.1 µM), for the others: at the top dose activity change, negative = inhibition, actives largely listed as inhibitors. hit rate 3.4% among 73,000; also: potency is read from the fitted curve at half-maximal effect; % is scaled to controls: 0 for no effect and ±100 for the full control effect; nearly all actives have a fitted effect of over 60% in size
Target sequence (Q99714 whole entry, looked up, one chain of several): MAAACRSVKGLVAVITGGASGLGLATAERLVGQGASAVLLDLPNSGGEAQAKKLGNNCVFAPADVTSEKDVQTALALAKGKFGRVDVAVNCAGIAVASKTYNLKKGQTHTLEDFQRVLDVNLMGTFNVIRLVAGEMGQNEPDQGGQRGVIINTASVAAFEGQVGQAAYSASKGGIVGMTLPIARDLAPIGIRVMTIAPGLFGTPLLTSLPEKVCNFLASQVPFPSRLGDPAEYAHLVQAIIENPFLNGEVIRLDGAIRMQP
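Activity measured as NADH fluorescence gain (360/450 nm), taken as the change between first and last reads of a 4-min kinetic run. Conditions: pH 9.0 Tris buffer, 20 nM E. coli-expressed His-tagged enzyme, 1 mM NAD+, 90 uM beta-hydroxybutyryl-CoA; 15-min compound preincubation.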
HSD17B inhib: inhibitors of human HSD17B10 dehydrogenase; recombinant HSD17B10, NADH fluorescence kinetic; Potency, µM (series often up to 57.1 µM), without a hit: at the top dose activity change, negative = inhibition, hits mostly inhibitors; hit rate 7.6% among 75,000; AID 893;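 also: the protocol describes HADH2 (HSD17B10) and not the HSD17B4 of the title; potency is read from the fitted curve at half-maximal effect; % is scaled to controls: 0 for no effect and ±100 for the full control effect; nearly all actives have a fitted effect of over 70% in size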
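Activity followed as NADH fluorescence increase (ex 360, em 450 nm) every 30 seconds for 4 min, using final 90 uM beta-hydroxybutyryl CoA and 1 mM NAD+. Recombinant His-tagged enzyme, 20 nM, pH 9.0 Tris buffer, 15 min compound preincubation.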
CRE Fsk mod: alters forskolin-stimulated CRE reporter signaling in CHO cells; CHO CRE-bla reporter (cAMP response element driving beta-lactamase), forskolin EC10, beta-lactamase ratio; Potency, µM (top dose mostly 38.2 µM), for inactives: top-dose activity change, negative = inhibition, usual class: activators; hit rate 2.5% among 71,000; active = well fitted activation curve with a large enough effect in the signal ratio, with a control signal flat, not every such curve was filed as active; inconclusive = small, poorly fitted or top-dose-only effect, or effect the other way, or a change in a side signal; the % refers to the signal ratio; also: potency is read from the fitted curve at half-maximal effect; % of control where 0% means no effect
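CRE-bla CHO reporter cells treated with compound titration plus EC10 NKH 477 (water-soluble forskolin), incubated 3 h at 37 °C; CCF4 loading 2 h at room temperature, 460/530 nm emission ratio read, AC50 values derived for positive or negative modulators.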
4-MU autofl: compounds fluorescent in 4-MU spectral region. compound autofluorescence, 340/450 nm, 4-MU equivalents; active compounds read high. max dye-equivalent concentration, M. hit rate 11% among 59,000. AID 589; in the data active = max dye-equivalent concentration above about 10 nM; inconclusive = mostly about 1.1 nM to 9.6 nM
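Compounds in 100 mM Tris, pH 8.0, incubated 15 min at room temperature, then fluorescence read at 340 nm excitation/450 nm emission. Signal converted to 4-MU dye-equivalent concentration using an on-plate six-point 4-MU standard curve.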
* hit, by the source's call; i = inactive; ? = inconclusive; nt = no result shown; [ ] = dose if it differs, or a comment. Unless noted, calls follow the shape of the dose curve; as a rule, active = well fitted curve in the direction sought with a large enough effect; inconclusive = small, poorly fitted or top-dose-only effect, or another doubt; inactive = no such curve, though single readings can be large; an effect the other way counts as inactive or inconclusive.

SMILES | AID923 | A350 fluor | HADH2 inhib | HSD17B inhib | CRE Fsk mod | 4-MU autofl
Nc1ncnc2c1cnn2-c1ccccc1 | -0.1% | i | -17.6% | 25.1µM* | 27.7% | i
CCOC(=O)c1c(C)[nH]c(C(=O)OC/C(O)=C(\C#N)c2nc3ccccc3[nH]2)c1C | -2.0% | i | -1.5% | 31.6µM* | ? | i
O=C(Nc1ccccc1)N1CC[C@@]2(CCCN(C(=O)c3ccco3)C2)C1 | 4.2% | i | 0.1% | -5.4% | -5.9% | i
Cc1[nH]c2ccccc2c1C(=O)COC(=O)C1CC(=O)N(Cc2ccco2)C1 (centres undefined) | 3.6% | i | -7.7% | -9.0% | -19.5% | i
CCOc1cc(NC(=O)c2ccco2)c(OCC)cc1NC(=O)Cc1cccc(OC)c1 | 2.4% | ? | ? | ? | ? | ?
CCC(C)C(NC)C(=O)O (centres undefined) | 0.7% | nt | nt | 1.1% | nt | nt
COc1ccc2[nH]c3c(NCCN(C(C)C)C(C)C)ncnc3c2c1 | 3.7% | 2.77e-07M* | 31.6µM* | 31.6µM* | 25.9% | 2.15e-07M*
N#Cc1cccc(NC(=O)N2CCC3(CC2)CCN(C(=O)c2cnccn2)CC3)c1 | 4.7% | i | 6.5% | 4.4% | 0.9% | i
O=C1CC(c2cccs2)CC2=C1C(c1ccccc1)n1ncnc1N2 (centres undefined) | -1.3% | 1.88e-07M* | ? | 25.1µM* | 3.4% | 2.2e-07M*
Cc1nnc2c(-c3ccccc3)nc3ccccc3n12 | 1.8% | nt | 4.5% | ? | ? | nt
COc1cc(NC(=O)c2ccco2)c(OC)cc1NC(=O)CCC(=O)Nc1cc(C)cc(C)c1 | -1.1% | 1.97e-08M* | 6.1% | ? | 16.7% | 2.01e-08M*
CCOC(=O)c1c(NC(=O)c2cccs2)sc2c1CCN(C(=O)OCC)C2 | 13.7% | nt | 0.1% | ? | ? | nt
COc1ccc(-c2nc(S(=O)(=O)c3ccc(C)cc3)c(N3CCCC3)o2)cc1 | -1.1% | i | ? | 4.7% | -5.8% | i
O=C1[C@H]2O[C@@H]2[C@@H](O)[C@H]2[C@H]1CCn1c(=O)n(Cc3cc4c(cc3Cl)OCO4)c(=O)n12 | -2.9%[11.5 µM] | nt | -14.4%[11.4 µM] | 3.7%[11.4 µM] | nt | nt
COc1cc(OC)c(C(=O)CCCCN2CCC3(CC2)NC(=O)NC3=O)cc1NS(=O)(=O)c1ccc(C(F)(F)F)cc1 | 1.1% | nt | -0.9% | -15.8% | ? | nt
CCCC=O | -3.1% | nt | -0.4% | 2.4% | 4.8% | nt
O=c1[nH]c(CN2CCN(c3ccccc3)CC2)nc2ccccc12 | -1.3% | ? | 14.8% | -18.4% | ? | ?
COc1cccc2c1NC(C(=O)O)C1CC=CC21 (centres undefined) | 3.1% | ? | 3.16µM* | 7.94µM* | -2.1% | ?
O=c1cnc2cnc(OCc3ccccc3)nc2n1Cc1ccc(F)cc1 | 1.0% | i | -9.3% | -24.6% | ? | i
COc1ccc(C(=O)CSc2nc3nc(C)cc(C)n3n2)cc1OC | 2.5% | i | ? | 5.9% | 3.98µM* | i
Cc1ccc(C(=O)N2CCN(C)CC2)cc1S(=O)(=O)N1CCCCC1 | 0.2% | i | -7.6% | 11.8% | 2.5% | i
COCC(=O)N(Cc1cc2cc(OC)ccc2[nH]c1=O)c1ccc(C)cc1 | 3.1% | 1.71e-07M* | -10.2% | 25.1µM* | ? | 3.49e-07M*
CC(=O)Nc1cc2c(cc1C(C)=O)OCCO2 | 1.7% | 4.14e-08M* | -13.4% | ? | ? | 3.53e-08M*
CCOC(=O)c1oc2ccccc2c1NC(=O)C1CCCCC1 | 0.1% | ? | 5.8% | ? | ? | ?
O=C(CSc1nc2scc(-c3ccco3)c2c(=O)n1-c1ccccc1)NCC1CCCO1 (centres undefined) | 0.4% | ? | ? | ? | ? | ?
SMILES | AID923 | A350 fluor | HADH2 inhib | HSD17B inhib | CRE Fsk mod | 4-MU autofl
O=S(=O)(Nc1ccc(-c2cn3ccsc3n2)cc1)c1ccc2c(c1)OCCO2 | -0.7% | i | 7.6% | -4.2% | ? | i
CCOCCCNC(=O)C1CCN(S(=O)(=O)N2CCCCC2)CC1 | -2.1% | 1.04e-08M* | 5.7% | 4.1% | 5.3% | ?
Nc1nonc1-c1nc2ccccc2n1CC(=O)N1CCCCC1 | -0.3% | i | 9.8% | 3.3% | 1.6% | i
COc1ccc(C(=O)COC(=O)CCN=C2NS(=O)(=O)c3ccccc32)cc1OC | 3.7% | 1.88e-08M* | 1.4% | -11.9% | 10µM* | 1.38e-08M*
Cn1c(=O)c2[nH]c(CCNC(=O)c3ccccc3)nc2n(C)c1=O | -2.9%[11.5 µM] | ? | 21.7%[11.4 µM] | 5.0%[11.4 µM] | -3.6%[7.6 µM] | ?
CC(C)Oc1ccc(C2CC(=O)NC3=C2C(=O)CCC3)cc1 (centres undefined) | -0.5% | ? | 5.3% | -0.5% | -0.5% | ?
COc1cc(O)ccc1C(C)=O | 1.6% | nt | nt | -7.2% | nt | nt
CC(=O)Nc1nc2c(c3c1c(=O)oc1ccccc13)CCCCC2 | 0.6% | 2.15e-08M* | -0.8% | -2.5% | 11.5% | 2.09e-08M*
COC(=O)C/C=C\[C@@H](C)[C@@H](/C=N\O[C@@H](C)c1cn([C@H](CO)Cc2ccccc2)nn1)NS(=O)(=O)c1ccc(C)cc1 | 0.1%[11.5 µM] | nt | 9.5%[11.4 µM] | 1.1%[11.4 µM] | nt | nt
COc1ccc(C2CC(=O)C3=C(C2)Nc2ncnn2C3c2ccccc2C)c(OC)c1 (centres undefined) | -2.7% | 2.3e-08M* | -19.7% | -18.2% | ? | 2.3e-08M*
N#C/C(=C(/O)COC(=O)CCc1ccc(S(=O)(=O)N2CCOCC2)cc1)c1nc2ccccc2[nH]1 | 12.6% | 1.34e-08M* | -14.9% | ? | -12.4% | 1.04e-08M*
COC(=O)[C@@]1(Cc2ccc(OC)cc2)[C@H]2c3cc(C(=O)N(C)C)n(Cc4nc5ccccc5[nH]4)c3C[C@H]2CN1C(=O)c1ccccc1 | 0.9% | nt | -22.1% | 20µM* | ? | nt
COc1cc(-c2cc3nc(C)c(C)c(=O)n3[nH]2)cc(OC)c1OC | -1.2% | i | 25.1µM* | 31.6µM* | 0.8% | i
O=C(/C=C\C=C/c1ccc2c(c1)OCO2)N1CCCCC1 | -1.0%[25.7 µM] | 4.25e-08M* | ? | ? | -7.5%[17.1 µM] | 6e-08M*
COc1ccc2[nH]c(=O)c(CN(C)C(=O)C3CCCCC3)cc2c1 | -0.2% | 2.81e-07M* | 10.2% | 15.8µM* | 23.2% | 2.07e-07M*
CCN1CCN(c2oc(COc3ccc(-c4ccccc4)cc3)nc2C#N)CC1 | 0.9% | ? | -10.6% | ? | 5.01µM* | i

Assay outcomes: PubChem BioAssay, National Center for Advancing Translational Sciences (NCATS)
